Shown is part of a subset that was picked to be rich in the strongest signals.
Legend:
Assay in all cases: glycan array binding signal (z-score within array); higher = stronger binding
Conditions in all cases: glycan notation: IUPAC condensed, linker removed
[1] = biological target: Gal(b1-4)GlcNAc(b1-3)[GlcNAc(b1-6)]Gal(b1-4)GlcNAc
Outline: (§1)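 Glycan array data came from 3228 arrays in the Consortium for Functional Glycomics database, and only arrays with an available protein sequence were kept. Glycan names were put into IUPAC-condensed notation, and columns mapping to the same glycan were averaged. The binding signal is a within-array Z-score, averaged across arrays of one protein sequence run at different concentrations or buffers and across linkers. A negative Z-score can be read as non-binding.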

[2] = biological target: Gal(b1-4)GlcNAc(b1-6)[Gal(b1-4)GlcNAc(b1-3)]GalNAc
Outline: as §1

[3] = biological target: Gal3S(b1-4)[Fuc(a1-3)]GlcNAc6S
Outline: as §1

Gal6P(b1-4)GlcNAc = biological target: Gal6P(b1-4)GlcNAc
Outline: as §1

[4] = biological target: GalNAc(b1-3)Gal(a1-6)Gal(b1-4)Glc
Outline: as §1

GalNAc(b1-4)GlcNAc = biological target: GalNAc(b1-4)GlcNAc
Outline: as §1

[5] = biological target: GalNAc(b1-4)GlcNAc(b1-2)Man(a1-3)[GalNAc(b1-4)GlcNAc(b1-2)Man(a1-6)]Man(b1-4)GlcNAc(b1-4)GlcNAc
Outline: as §1

GalNAc4S6S(b1-4)GlcNAc = biological target: GalNAc4S6S(b1-4)GlcNAc
Outline: as §1

[6] = biological target: Glc(a1-6)Glc(a1-6)Glc(a1-6)Glc
Outline: as §1

GlcA(b1-3)GlcNAc = biological target: GlcA(b1-3)GlcNAc
Outline: as §1

[7] = biological target: GlcNAc(b1-3)Gal(b1-4)GlcNAc(b1-2)Man(a1-3)[GlcNAc(b1-3)Gal(b1-4)GlcNAc(b1-2)Man(a1-6)]Man(b1-4)GlcNAc(b1-4)GlcNAc
Outline: as §1

[8] = biological target: GlcNAc(b1-3)Gal(b1-4)GlcNAc(b1-3)Gal(b1-4)GlcNAc(b1-3)Gal(b1-4)GlcNAc(b1-2)[GlcNAc(b1-3)Gal(b1-4)GlcNAc(b1-3)Gal(b1-4)GlcNAc(b1-3)Gal(b1-4)GlcNAc(b1-6)]Man(a1-6)[GlcNAc(b1-3)Gal(b1-4)GlcNAc(b1-3)Gal(b1-4)GlcNAc(b1-3)Gal(b1-4)GlcNAc(b1-2)Man(a1-3)]Man(b1-4)GlcNAc(b1-4)[Fuc(a1-6)]GlcNAc
Outline: as §1

[9] = biological target: GlcNAc(b1-6)Gal(b1-4)GlcNAc
Outline: as §1

[10] = biological target: Man(a1-3)[Man(a1-6)]Man(b1-4)GlcNAc(b1-4)GlcNAc
Outline: as §1

[11] = biological target: Man(a1-3)[Man(a1-6)]Man(b1-4)GlcNAc(b1-4)[Fuc(a1-6)]GlcNAc
Outline: as §1

MurNAc(b1-4)GlcNAc = biological target: MurNAc(b1-4)GlcNAc
Outline: as §1

[12] = biological target: Neu5Ac(a2-3)Gal(b1-3)GalNAc
Outline: as §1

[13] = biological target: Neu5Ac(a2-3)Gal(b1-3)GlcNAc(b1-2)Man(a1-3)[Neu5Ac(a2-3)Gal(b1-3)GlcNAc(b1-2)Man(a1-6)]Man(b1-4)GlcNAc(b1-4)GlcNAc
Outline: as §1

[14] = biological target: Neu5Ac(a2-3)Gal(b1-4)GlcNAc(b1-2)[Neu5Ac(a2-3)Gal(b1-4)GlcNAc(b1-6)]Man(a1-6)[Neu5Ac(a2-3)Gal(b1-4)GlcNAc(b1-2)Man(a1-3)]Man(b1-4)GlcNAc(b1-4)GlcNAc
Outline: as §1

[15] = biological target: Neu5Ac(a2-3)Gal(b1-4)GlcNAc(b1-3)Gal(b1-4)GlcNAc
Outline: as §1

[16] = biological target: Neu5Ac(a2-3)Gal(b1-4)GlcNAc(b1-3)Gal(b1-4)GlcNAc(b1-3)Gal(b1-4)GlcNAc(b1-2)Man(a1-3)[Neu5Ac(a2-3)Gal(b1-4)GlcNAc(b1-3)Gal(b1-4)GlcNAc(b1-3)Gal(b1-4)GlcNAc(b1-2)Man(a1-6)]GalNAc
Outline: as §1

[17] = biological target: Neu5Ac(a2-6)Gal(b1-4)GlcNAc(b1-2)Man(a1-3)[GlcNAc(b1-4)][Neu5Ac(a2-6)Gal(b1-4)GlcNAc(b1-2)Man(a1-6)]Man(b1-4)GlcNAc(b1-4)GlcNAc
Outline: as §1

[18] = biological target: Neu5Ac(a2-6)Gal(b1-4)GlcNAc(b1-2)[Neu5Ac(a2-6)Gal(b1-4)GlcNAc(b1-4)]Man(a1-3)[GlcNAc(b1-4)][Neu5Ac(a2-6)Gal(b1-4)GlcNAc(b1-4)Man(a1-6)]Man(b1-4)GlcNAc(b1-4)GlcNAc
Outline: as §1

[19] = biological target: Neu5Ac(a2-6)Gal(b1-4)GlcNAc6S
Outline: as §1

[20] = biological target: Neu5Ac(a2-8)Neu5Ac(a2-8)Neu5Ac(a2-3)Gal(b1-4)Glc
Outline: as §1

B1: GS13971A-bth-447-22-447 (Bacteroides thetaiotaomicron) (protein)
chain: EDVDNERSKGMFSASQSGFSTIEVYDLGPLNKIDLSIAKAGLEDTGGTVTFSVEQSLLDSLNNADGTSYQLLPPECYTIENATYSVSPGGDRRVTGGSLVYDPHKIYNLCGFDELKYVLPLRVSSTGTPMNSDRTATLYGFIVKEAIVRLASTGGDFVVEGGTTTSPMNLDTEISFENEWDLTTSFATKGADYVDNYNSANSTYYIPLPSDFYTLPDVTIAKGKTTGGSAISLLGETLPPGNYLLPVSLGGLSGQGDASINIDKETVANYFVIKQGGPINRDHWTVTANTEEKTGEVSAAYPHNGQTISLIDGEINTFWHSKWQGGEVAPPYEIILDMGKENSVSQLGLIARQNALTSMNLEIYAGDDGETWNLIGKYFFDGSIKTEQMVPVKACDARWIRIYIPTLGSGSSVGHLAEIYVYGTDK
[1]
  glycan array binding signal (z-score): 0.129
[2]
  glycan array binding signal (z-score): -0.463
[3]
  glycan array binding signal (z-score): 0.338
Gal6P(b1-4)GlcNAc
  glycan array binding signal (z-score): -0.674
[4]
  glycan array binding signal (z-score): -0.007
GalNAc(b1-4)GlcNAc
  glycan array binding signal (z-score): 2.92
[5]
  glycan array binding signal (z-score): 5.75
GalNAc4S6S(b1-4)GlcNAc
  glycan array binding signal (z-score): -0.217
[6]
  glycan array binding signal (z-score): 0.028
GlcA(b1-3)GlcNAc
  glycan array binding signal (z-score): -0.782
[7]
  glycan array binding signal (z-score): -0.725
[8]
  glycan array binding signal (z-score): 2.94
[9]
  glycan array binding signal (z-score): 2.1
[10]
  glycan array binding signal (z-score): 0.252
[11]
  glycan array binding signal (z-score): -0.859
MurNAc(b1-4)GlcNAc
  glycan array binding signal (z-score): -0.36
[12]
  glycan array binding signal (z-score): 0.032
[13]
  glycan array binding signal (z-score): -0.673
[14]
  glycan array binding signal (z-score): 1.47
[15]
  glycan array binding signal (z-score): 1.45
[16]
  glycan array binding signal (z-score): 2.81
[17]
  glycan array binding signal (z-score): 0.18
[18]
  glycan array binding signal (z-score): -1.25
[19]
  glycan array binding signal (z-score): -1.24
[20]
  glycan array binding signal (z-score): 1.11

From the supplement of paper PMC8728848
